This passage reports Potency and outcome results from PubChem BioAssay (Tox21).

Records with an inconclusive call do not appear. Unmarked numbers belong to inactive results. The source made the active and inactive calls. Unless noted, calls come from the whole dose curve; as a rule, active = well fitted curve in the direction sought with a large enough effect in the repeat runs; inconclusive = weak or mixed curves; inactive = no such curve, though single readings can be large; an effect the other way counts as inactive or inconclusive.

The nature of experiment [1]: qHTS assay to identify small molecule antagonists of the thyroid receptor (TR) signaling pathway - cell viability counter screen (AID 743064). Note: nearly all actives have a fitted effect of over 50% in size. An outline of the steps:
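GH3.TRE-Luc rat pituitary cells dosed after 4 hr plating, co-stimulated with T3 at 1 nM final, incubated 23.5 h at 37 C. Viability measured in the same wells by CellTiter-Fluor fluorescence after 30 min further at 37 C.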
A general note: In qHTS, concentration-response curves come from the screen itself.

Experiment [2] in a line: qHTS assay to identify small molecule antagonists of the thyroid receptor (TR) signaling pathway (AID 743065). Note: series mostly up to about 70 µM; nearly all actives have a fitted effect of over 55% in size. An outline of the steps: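 Antagonism measured as loss of luciferase signal in GH3 cells stably carrying a TRE-luciferase reporter, co-treated with compound and T3 (1 nM final) for 23.5 h at 37 C. Viability was read in the same well by CellTiter-Fluor.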
Experiment [3] deals with thyroid hormone receptor (rat, GH3 cells). In words: qHTS assay to identify small molecule agonists of the thyroid receptor (TR) signaling pathway (AID 743066; calls by dose curve).
Experiment [4] can be described thus: qHTS assay to identify small molecule antagonists of the estrogen receptor alpha (ER-alpha) signaling pathway - cell viability counter screen (AID 743074; calls by dose curve; note: nearly all actives have a fitted effect of over 45% in size).
Experiment [5] has as its target Estrogen receptor (Homo sapiens) (UniProt P03372). In words: qHTS assay to identify small molecule agonists of the estrogen receptor alpha (ER-alpha) signaling pathway (AID 743075; calls by dose curve).
Experiment [6] shares this target. As to the kind of experiment: qHTS assay to identify small molecule agonists of the estrogen receptor alpha (ER-alpha) signaling pathway using the BG1 cell line (AID 743079). Note: nearly all actives have a fitted effect of over 20% in size. Note: potency is the fitted concentration of half-maximal effect.
Experiment [7] can be described thus: qHTS assay to identify small molecule antagonists of the estrogen receptor alpha (ER-alpha) signaling pathway using the BG1 cell line (AID 743080; calls by dose curve;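 note: BG1 cells stimulated with 17beta-estradiol alongside compound; nearly all actives have a fitted effect of over 25% in size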; note: potency is the fitted concentration of half-maximal effect). An outline of the steps: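 Seeding, 24 h rest, compound transfer from DMSO, 17beta-estradiol addition, 21.5 h incubation, CellTiter-Fluor (30 min, 37 C), then ONE-Glo (30 min, room temperature): this sequence was run on BG1-Luc-4E2 reporter cells.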

A short description of experiment [8]: qHTS assay to identify small molecule antagonists of the estrogen receptor alpha (ER-alpha) signaling pathway using the BG1 cell line - cell viability counter screen (AID 743081).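 Note: compound given together with 17beta-estradiol as the ER stimulus; series mostly up to about 70 µM; nearly all actives have a fitted effect of over 45% in size.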
The target of experiment [9] is Aromatase (Homo sapiens) (UniProt P11511). In words: qHTS assay to identify aromatase inhibitors (AID 743083). Note: nearly all actives have a fitted effect of over 55% in size. Note: potency is the fitted concentration of half-maximal effect.
Experiment [10] in a line: qHTS assay to identify aromatase inhibitors - cell viability counter screen (AID 743084).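 Note: cells stimulated with testosterone during compound exposure; nearly all actives have a fitted effect of over 55% in size.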
Experiment [11] concerns the target Aryl hydrocarbon receptor (Homo sapiens) (UniProt P35869). In words: qHTS assay to identify small molecule that activate the aryl hydrocarbon receptor (AhR) signaling pathway (AID 743085).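 Note: HG2L7.5c1 human HepG2 liver cells with stably integrated DRE-driven firefly reporter; series mostly up to about 70 µM; nearly all actives have a fitted effect of over 15% in size.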 Put shortly:
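HepG2 cells stably carrying a 20-DRE firefly luciferase reporter (HG2L7.5c1) treated with compound for 24 hr at 37C. Luciferase read by ONE-Glo luminescence, with CellTiter-Fluor viability read first.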

The nature of experiment [12]: qHTS assay to identify small molecule that activate the aryl hydrocarbon receptor (AhR) signaling pathway - cell viability counter screen (AID 743086).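 Note: HepG2 liver cells carrying the AhR DRE luciferase reporter; series mostly up to about 70 µM; nearly all actives have a fitted effect of over 45% in size.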 An outline of the steps:
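Cytotoxicity counter screen: CellTiter-Fluor signal (30 min, 37 C) in 4000 HepG2 cells/well carrying the DRE-luciferase reporter, following 24 h compound exposure at 37 C.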

Experiment [13] has as its target Peroxisome proliferator-activated receptor gamma (Homo sapiens) (UniProt P37231). As to the kind of experiment: qHTS assay to identify small molecule agonists of the peroxisome proliferator-activated receptor gamma (PPARg) signaling pathway (AID 743094; active = well fitted activation curve with a large enough effect in the signal ratio in the repeat runs, not every such curve was filed as active; the % refers to the signal ratio). An outline of the steps:
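Agonist activity was taken from a beta-lactamase reporter (FRET substrate, 1 h at room temperature) in HEK293H cells carrying a PPARg UAS-bla construct. Compounds in DMSO were incubated 17 h at 37C after a 5 h cell pre-incubation.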

For experiment [14] the target is unchanged. As to the kind of experiment: qHTS assay to identify small molecule antagonists of the peroxisome proliferator-activated receptor gamma (PPARg) signaling pathway (AID 743191; calls by dose curve; note: series mostly up to about 63 µM; nearly all actives have a fitted effect of over 30% in size). An outline of the steps: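 Beta-lactamase reporter under UAS control in HEK293H PPARg-bla cells; compound treatment 17 h at 37C. Read-out: fluorescence intensity after 1 h room-temperature incubation with LiveBLAzer B/G FRET substrate.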

The nature of experiment [15]: qHTS assay to identify small molecule antagonists of the peroxisome proliferator-activated receptor gamma (PPARg) signaling pathway - cell viability counter screen (AID 743194). Note: nearly all actives have a fitted effect of over 55% in size. An outline of the steps: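 Viability was measured as CellTiter-Glo luminescence in GeneBLAzer PPARg UAS-bla HEK293H cells. These cells had been exposed 17 h at 37 C to compounds together with rosiglitazone at 50 nM final, with the beta-lactamase readout taken in the same wells.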

A short description of experiment [16]: qHTS assay for small molecule agonists of the antioxidant response element (ARE) signaling pathway (AID 743202; active = well fitted activation curve with a large enough effect in the signal ratio in the repeat runs, not every such curve was filed as active; the % refers to the signal ratio). An outline of the steps:
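Beta-lactamase reporter activity, read as fluorescence intensity, reflects ARE/Nrf2 pathway induction in HepG2 cells after 16 h compound exposure at 37 C; substrate loading was 2 h at room temperature.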

Experiment [17] in a line: qHTS assay for small molecule agonists of the antioxidant response element (ARE) signaling pathway - cell viability counter screen (AID 743203; calls by dose curve; note: nearly all actives have a fitted effect of over 55% in size). An outline of the steps: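 Viability counter screen: CellTiter-Glo luminescence, read after 30 min at room temperature, in ARE-bla HepG2 wells. Compound exposure lasted 16 h at 37C/5% CO2, following a 5 h pre-incubation of the cells after plating.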

A short description of experiment [18]: qHTS assay for small molecule activators of the heat shock response signaling pathway - cell viability counter screen (AID 743209). Note: nearly all actives have a fitted effect of over 50% in size. Put shortly:
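Cytotoxicity counter screen run in the same wells as the heat-shock bla reporter assay: HeLa HSE-bla cells, 5 h compound exposure at 37 C, viability read by CellTiter-Glo luminescence.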

Experiment [19] can be described thus: qHTS assay for small molecule activators of the heat shock response signaling pathway (AID 743210; active = well fitted activation curve with a large enough effect in the signal ratio in the repeat runs, with a control signal flat, not every such curve was filed as active; the % refers to the signal ratio;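 note: HeLa cells with beta-lactamase reporter driven by heat shock elements; series mostly up to about 63 µM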). Put shortly: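 Fluorescence from a cleaved B/G FRET substrate (2.5 h, room temp) reports HSE-driven beta-lactamase in HeLa cells treated 5 h at 37 C with DMSO-dissolved compounds.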
Experiment [20] has as its target Estrogen receptor (Homo sapiens) (UniProt P03372). In words: qHTS assay to identify small molecule antagonists of the estrogen receptor alpha (ER-alpha) signaling pathway (AID 743069; active = well fitted curve in the direction sought with a large enough effect in the signal ratio in the repeat runs, not every such curve was filed as active; the % refers to the signal ratio). Put shortly:
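Fluorescence intensity from a beta-lactamase FRET substrate served as the read-out. Cells: HEK293 with stably integrated ER-alpha-UAS-bla reporter. Agonist 17beta-estradiol was co-added with compounds; incubation 18 hr at 37C, substrate 2 hr at room temperature.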

Sequence of Aryl hydrocarbon receptor (Homo sapiens) (P35869 whole entry, looked up): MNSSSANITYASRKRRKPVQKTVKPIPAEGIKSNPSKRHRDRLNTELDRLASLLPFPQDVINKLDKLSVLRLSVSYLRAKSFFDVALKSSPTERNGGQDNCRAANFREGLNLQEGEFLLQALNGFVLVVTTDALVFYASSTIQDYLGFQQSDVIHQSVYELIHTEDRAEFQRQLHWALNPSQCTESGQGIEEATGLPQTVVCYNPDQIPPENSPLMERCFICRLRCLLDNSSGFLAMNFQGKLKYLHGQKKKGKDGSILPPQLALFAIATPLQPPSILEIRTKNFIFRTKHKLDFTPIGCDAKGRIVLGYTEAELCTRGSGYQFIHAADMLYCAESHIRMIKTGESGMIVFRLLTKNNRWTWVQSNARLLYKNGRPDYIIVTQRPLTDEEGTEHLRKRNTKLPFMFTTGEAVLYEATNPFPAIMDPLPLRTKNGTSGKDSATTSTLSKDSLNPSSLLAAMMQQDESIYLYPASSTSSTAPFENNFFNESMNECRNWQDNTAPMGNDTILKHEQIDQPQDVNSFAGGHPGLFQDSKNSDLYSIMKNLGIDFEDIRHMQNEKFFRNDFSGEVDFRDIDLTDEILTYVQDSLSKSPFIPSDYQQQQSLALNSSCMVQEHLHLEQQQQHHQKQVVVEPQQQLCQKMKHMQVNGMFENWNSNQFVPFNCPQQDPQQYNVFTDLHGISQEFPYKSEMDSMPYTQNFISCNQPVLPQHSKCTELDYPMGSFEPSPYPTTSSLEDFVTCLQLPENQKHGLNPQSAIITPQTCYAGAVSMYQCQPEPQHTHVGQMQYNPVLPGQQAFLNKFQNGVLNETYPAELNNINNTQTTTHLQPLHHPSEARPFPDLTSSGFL
Sequence of Aromatase (Homo sapiens) (P11511 whole entry, looked up): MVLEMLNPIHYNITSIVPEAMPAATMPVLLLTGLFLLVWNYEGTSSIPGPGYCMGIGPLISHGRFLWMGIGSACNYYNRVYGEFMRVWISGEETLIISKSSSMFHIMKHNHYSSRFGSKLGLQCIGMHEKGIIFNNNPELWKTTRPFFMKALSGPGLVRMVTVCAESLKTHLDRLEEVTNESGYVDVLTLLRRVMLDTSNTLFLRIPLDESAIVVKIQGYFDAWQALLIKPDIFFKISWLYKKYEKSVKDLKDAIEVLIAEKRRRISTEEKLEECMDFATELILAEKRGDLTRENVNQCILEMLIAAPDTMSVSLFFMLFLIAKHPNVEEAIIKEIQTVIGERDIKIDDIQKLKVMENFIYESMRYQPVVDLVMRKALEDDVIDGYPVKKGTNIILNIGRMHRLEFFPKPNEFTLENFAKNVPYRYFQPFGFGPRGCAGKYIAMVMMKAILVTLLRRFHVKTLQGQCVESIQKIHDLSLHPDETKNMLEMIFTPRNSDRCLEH
Sequence of Estrogen receptor (Homo sapiens) (P03372 whole entry, looked up): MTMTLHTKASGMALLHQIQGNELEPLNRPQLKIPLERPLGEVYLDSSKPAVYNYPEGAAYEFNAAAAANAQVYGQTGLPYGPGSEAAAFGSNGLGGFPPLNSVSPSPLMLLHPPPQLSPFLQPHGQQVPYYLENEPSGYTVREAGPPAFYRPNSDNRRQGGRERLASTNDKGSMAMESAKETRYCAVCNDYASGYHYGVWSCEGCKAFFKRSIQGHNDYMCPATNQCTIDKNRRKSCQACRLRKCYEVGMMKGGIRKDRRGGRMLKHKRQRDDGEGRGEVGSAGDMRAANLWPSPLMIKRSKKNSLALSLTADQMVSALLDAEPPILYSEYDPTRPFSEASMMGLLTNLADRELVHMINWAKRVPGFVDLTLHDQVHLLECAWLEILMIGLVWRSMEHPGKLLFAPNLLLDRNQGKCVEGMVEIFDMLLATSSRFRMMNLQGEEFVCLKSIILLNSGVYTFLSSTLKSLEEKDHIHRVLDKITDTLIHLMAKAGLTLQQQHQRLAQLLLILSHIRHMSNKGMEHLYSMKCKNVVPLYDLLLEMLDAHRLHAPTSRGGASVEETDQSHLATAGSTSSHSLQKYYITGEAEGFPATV
Sequence of Peroxisome proliferator-activated receptor gamma (Homo sapiens) (P37231 whole entry, looked up): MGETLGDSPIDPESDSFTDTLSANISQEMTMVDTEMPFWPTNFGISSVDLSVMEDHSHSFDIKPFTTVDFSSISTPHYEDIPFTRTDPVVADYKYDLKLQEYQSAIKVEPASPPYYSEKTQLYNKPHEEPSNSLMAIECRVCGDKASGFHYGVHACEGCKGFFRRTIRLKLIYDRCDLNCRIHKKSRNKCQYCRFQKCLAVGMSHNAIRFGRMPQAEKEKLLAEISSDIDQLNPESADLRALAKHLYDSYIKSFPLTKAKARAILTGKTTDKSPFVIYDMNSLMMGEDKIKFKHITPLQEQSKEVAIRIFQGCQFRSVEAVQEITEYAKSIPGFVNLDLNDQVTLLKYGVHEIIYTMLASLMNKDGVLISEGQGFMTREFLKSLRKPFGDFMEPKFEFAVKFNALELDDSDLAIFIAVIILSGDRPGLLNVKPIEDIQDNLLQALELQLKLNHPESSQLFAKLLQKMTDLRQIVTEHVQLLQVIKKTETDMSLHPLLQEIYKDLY

Consider `COC(=O)c1ccc(C(=O)OC)c(C(=O)OC)c1`, for which the Potency entry in experiment [1], in [2], in experiment [3], in [5], in [6] and in [7] was “inactive” each time. The Potency entry in experiment [9], in experiment [10], in [11], in experiment [12], in experiment [15] and in [16] was “inactive” throughout. Further, the call in [4], in experiment [8], in experiment [13], in [14], in experiment [17] and in [18] was inactive. In [19], the result was inactive.
Turning to `COCCOC(=O)CC#N`, the Potency result in experiment [1], in experiment [2], in experiment [3], in experiment [20], in [5] and in experiment [6] was “inactive” throughout. For the same compound, the Potency result in experiment [7], in experiment [9], in [10], in experiment [11], in experiment [12] and in experiment [15] was “inactive” in each case. The Potency entry in experiment [16] is “inactive”. Also, the compound was called inactive in experiment [4], in experiment [8], in experiment [17], in experiment [18] and in experiment [19].
With `C[C@H](O)C(=O)Nc1c(I)c(C(=O)NC(CO)CO)c(I)c(C(=O)NC(CO)CO)c1I`, the Potency entry in [1], in [2], in experiment [3], in [20], in experiment [5] and in [6] was “inactive” in each case. For the same compound, the Potency result in [9], in experiment [10], in experiment [11], in [12], in experiment [15] and in [16] was “inactive” in each case. Besides, the result in [4], in [8], in [13], in experiment [14], in experiment [17] and in experiment [19] was inactive.
With `CC(C)CCOC(=O)CC(C)C`, the Potency entry in [1], in experiment [2], in [3], in experiment [20], in experiment [5] and in experiment [6] was “inactive” throughout. In addition, the Potency entry in experiment [7], in experiment [9], in experiment [10], in experiment [11], in experiment [15] and in experiment [16] was “inactive” in each case. Also, the outcome in [4], in [8], in [13], in [14], in [17] and in experiment [19] was inactive.
Turning to `CC(C)=CC(=O)O`, the Potency entry in experiment [1], in experiment [2], in experiment [3], in experiment [20], in experiment [5] and in experiment [7] was “inactive” each time. The Potency result in experiment [9], in experiment [10], in [12] and in experiment [16] was “inactive” each time. The compound was called inactive in experiment [4], in [8], in experiment [13], in experiment [14], in experiment [17] and in experiment [18]. The Potency in experiment [6] was 54.5 µM (active).
Take `O=S(=O)(c1cccc2cnccc12)N1CCCNCC1`: the Potency entry in [1], in experiment [2], in experiment [3], in experiment [20], in experiment [5] and in experiment [10] was “inactive” each time. Further, the Potency result in [12] and in experiment [15] was “inactive” throughout. For the same compound, the compound was called inactive in experiment [4], in [8], in experiment [14], in experiment [17], in experiment [18] and in [19]. In addition, the Potency in [7] is 6.68 µM (active); in experiment [9], 13.3 µM (active).
In the case of `CC(C)=CCC/C(C)=C/C(=O)O`, the Potency result in experiment [1], in experiment [2], in experiment [3], in [20], in experiment [5] and in [6] was “inactive” in each case. Also, the Potency result in experiment [7], in [9], in experiment [10], in experiment [11], in [15] and in [16] was “inactive” in each case. Further, the compound was classed as inactive in [4], in [8], in experiment [17], in experiment [18] and in experiment [19].
On to `CC(C)COC(=O)C(C)C`, for which the Potency result in experiment [1], in experiment [2], in experiment [3], in [20], in experiment [5] and in experiment [6] was “inactive” in each case. Moreover, the Potency entry in [7], in experiment [9], in experiment [10], in experiment [11], in [12] and in experiment [15] was “inactive” in each case. Further, in [16], the Potency result is “inactive”. In addition, the result in experiment [4], in experiment [8], in experiment [17], in experiment [18] and in experiment [19] was inactive.
